Assay outcomes: PubChem BioAssay, National Center for Advancing Translational Sciences (NCATS)
D1 potentiator: enhances dopamine response at the human D1 receptor | HEK293 TREx D1 cells, calcium flux, dopamine EC20 potentiation | potentiation, % at 10 µM | 360,000 tested, 0.036% active | P21728; in the data active = potentiation above about 30%; also: 0% is about no effect
TRHR enhancer: allosteric enhancers of human TRH receptor; 360,000 tested, 0.66% active; enhancement, % at 2 µM; TRHR cells, fluo-8 calcium fluorescence, EC20 TRH enhancement; in the data active = enhancement above about 30%; also: 0% is about no effect
Target sequence (P34981 whole entry, looked up): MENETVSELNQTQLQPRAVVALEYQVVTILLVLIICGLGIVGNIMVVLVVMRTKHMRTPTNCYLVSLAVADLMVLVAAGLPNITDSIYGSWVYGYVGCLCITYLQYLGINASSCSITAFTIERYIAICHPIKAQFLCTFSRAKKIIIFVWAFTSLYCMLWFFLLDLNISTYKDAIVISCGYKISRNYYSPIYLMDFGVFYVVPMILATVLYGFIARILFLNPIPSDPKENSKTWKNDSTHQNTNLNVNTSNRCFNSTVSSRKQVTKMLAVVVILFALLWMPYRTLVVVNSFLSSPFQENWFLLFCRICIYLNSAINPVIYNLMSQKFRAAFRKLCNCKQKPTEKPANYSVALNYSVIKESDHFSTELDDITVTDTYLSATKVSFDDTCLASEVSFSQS
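TRHR-expressing cells loaded with fluo-8 calcium dye were read kinetically (ex 480/em 530) during compound addition, then stimulated with an EC20 of TRH (10 nM final). Enhancement of the Gq-mediated intracellular calcium response was scored.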
D1 agonist: activates the human D1 dopamine receptor | HEK293 T-REx D1 cells, calcium flux, agonist mode | activation, % at 2 µM | 360,000 tested, 1% active | AID 504660; also: 0% is about no effect
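Agonism was scored from calcium flux recorded over 180 s (1 read/s) after pintool compound addition, following a 10-cycle baseline. Cells were inducible force-coupled HEK293 TREx D1, plated overnight at 30 C and loaded with no-wash calcium dye.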
D1 antag: antagonists of human D1 dopamine receptor. P21728. 360,000 tested, 3.2% active. HEK293 TREx D1 cells, calcium flux, dopamine EC80; active compounds read low. activity change, negative = inhibition, % at 10 µM; in the data active = activity change below about -30%; also: % is scaled to controls: 0 for no effect and ±100 for the full control effect
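Using tetracycline-induced force-coupled D1 Hek293 cells and a calcium dye, signals were followed for 180 s after compound, then for 180 s after EC80 dopamine, to detect inhibitors.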
TRHR agonist: agonists of human TRH receptor | 360,000 tested, 0.18% active | P34981 | TRHR cells, calcium flux fluo-8, FDSS agonist mode | activation, % at 2 µM | AID 493084; also: 0% is about no effect
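In this calcium-flux screen, cells bearing human TRHR are dye-loaded with fluo-8, baselined for 10 cycles, then exposed to library compounds; positive kinetic calcium responses during the agonist phase mark hits, with TRH as control.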
An asterisk follows results filed as active; ! = not confirmed by another sample. This is a sample that favours compounds with a hit; in the whole collection about 4.7% have one here. Rule as the data show it, unless noted: active = activation above about 30%; inactive = the rest.

`Cc1cc2c(s1)c1cnn(Cc3ccc(Cl)c(Cl)c3)c(=O)c1n2C` gave D1 potentiator -6, TRHR enhancer 1, D1 agonist 1, D1 antag -10 and TRHR agonist 0.
`O=C(NC1CCCc2ccccc21)c1cn2ccccc2n1` (stereo unspecified) gave D1 potentiator -7, TRHR enhancer 6, D1 agonist 1, D1 antag 12 and TRHR agonist 0.
For COc1ccc(NC(C)=O)cc1NC(=O)c1cccc(S(=O)(=O)N2CCc3ccccc32)c1 the results were D1 potentiator -4, TRHR enhancer 9, D1 agonist 0, D1 antag -32* and TRHR agonist -1.
For CC(NC(=O)COC(=O)/C=C/c1ccc2c(c1)OCO2)c1ccccc1 (stereo unspecified) the results were D1 potentiator -3, TRHR enhancer 3, D1 agonist 1, D1 antag -5 and TRHR agonist 0.
`CCOc1ccc(NC(=O)c2ccccc2OC)cc1` gave D1 potentiator 41*, TRHR enhancer -3, D1 agonist 0, D1 antag -13 and TRHR agonist 0.
For O=C(COc1ccc(Cl)cc1)NCC(c1cccs1)S(=O)(=O)c1ccc(F)cc1 (stereo unspecified) the results were D1 potentiator -1, TRHR enhancer 1, D1 agonist -5 and TRHR agonist -1.
`CC(C)NC(=S)N/N=C/c1cc(Br)ccc1O` gave D1 potentiator -9, TRHR enhancer 2, D1 agonist 15, D1 antag -58* and TRHR agonist 0.
For CC(=O)c1cccc(NC(=O)NCc2ccc3c(c2)OCO3)c1 the results were D1 potentiator 11, TRHR enhancer -2, D1 agonist 1, D1 antag 3 and TRHR agonist 0.
`CCn1c(=N)n(CC(O)COc2ccccc2)c2ccccc21` (stereo unspecified) gave D1 potentiator -2, TRHR enhancer 4, D1 agonist 4, D1 antag 9 and TRHR agonist 0.
CCOc1ccc(NC(=O)c2cnn3c2NC(c2ccccc2)=CC3c2cccc(OC)c2OC)cc1 (stereo unspecified) was read as D1 potentiator -3, TRHR enhancer -7, D1 agonist 5, D1 antag -8 and TRHR agonist 0.
CN(C)CCCN(C(=O)c1ccc(S(=O)(=O)N2CCc3ccccc32)cc1)c1nc2c(Cl)cccc2s1 was read as D1 potentiator 2, TRHR enhancer 8, D1 agonist 5, D1 antag -3 and TRHR agonist 1.
`CC(=O)c1ccc(Nc2cc(C)nc3c(C)cccc23)cc1` gave D1 potentiator -3, TRHR enhancer -19, D1 agonist 10, D1 antag -31* and TRHR agonist 1.
Screening CCOC(=O)c1[nH]c(C)c(C(=O)NCc2cccc(OC)c2)c1C returned D1 potentiator 1, TRHR enhancer -3, D1 agonist 4, D1 antag 1 and TRHR agonist 0.
`COc1ccc(-c2c(C)c3ccc(O)c(CN4CCCC4)c3oc2=O)cc1` gave D1 potentiator -4, TRHR enhancer -6, D1 agonist 1, D1 antag 28 and TRHR agonist 0.
Screening CCc1ccc(NC(=O)CN2C(=O)CC(C)S(=O)(=O)c3ccccc32)cc1 (stereo unspecified) returned D1 potentiator -3, TRHR enhancer 13, D1 agonist 0, D1 antag -32* and TRHR agonist 0.
CSCCC(NC(=O)COc1ccccc1)C(=O)N1CCC(C(N)=O)CC1 (stereo unspecified) was read as TRHR enhancer 2, D1 agonist 1, D1 antag -31* and TRHR agonist 0.
For O=C(NC(=S)Nc1ccc(N2CCOCC2)c(Cl)c1)c1sc2ccccc2c1Cl the results were D1 potentiator 8, TRHR enhancer 4, D1 agonist 2, D1 antag -31* and TRHR agonist 0.
For Cc1ccccc1-c1nc(CS(=O)CC(=O)NCCc2ccc(Cl)cc2)c(C)o1 (stereo unspecified) the results were D1 potentiator -11, TRHR enhancer 17, D1 agonist 34*!, D1 antag -65*! and TRHR agonist 0.
